Compounds without any hit were thinned out: in the full panel of roughly 83,000, 20% have a hit.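 How to read the values: 0–100, growth inhibition (40 = 60% inhibited); 0, no net growth; -100 to 0, cell death (-40 = 40% of starting cells died; -100 = all dead).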 Unmarked numbers belong to inactive results. Active and inactive are the calls of the source. Rule for the calls: active = growth percent below 10; inactive = the rest.

For this experiment, the system named is DU-145 prostate. Put plainly: NCI-60 one-dose screen, 48 h (100 = growth as untreated, 0 = no growth, -100 = all killed). The following applies: 10 µM unless noted.
Regarding `COc1cc(C2=NN(C(C)=O)C(c3ccc(N4CCOCC4)cc3)C2)cc(OC)c1OC` (centres undefined), the growth is 107%.
As for `COc1ccc([C@H]2c3[nH]c4ccccc4c3C[C@@H]3C(=O)N(C4CCN(Cc5ccccc5)CC4)CC(=O)N23)c(OC)c1`, the figure is 86.3%; as for `COc1ccc([C@H]2[C@H](O)C(=O)N2c2cc(OC)c(OC)c(OC)c2)cc1Cl`, 18.3%.
Under `COc1ccc(/C=C/C(=O)c2nnn(-c3ccc(C(=O)O)cc3)c2C)cc1OC` stands 104%; under `O=[N+]([O-])c1ccc(-c2nnc(SCc3ccc(O)c4ncccc34)n2-c2ccccc2)cc1`, 29%.
Under `O=C(NCCCNc1cc(-c2cn(-c3ccccc3)nc2-c2cccc(O)c2)ccn1)Nc1cccc(C(F)(F)F)c1` stands 66.9%; under `CC(C)C(=O)Nc1ccc(-c2nc(-c3cccc(O)c3)c(-c3ccnc(Br)c3)[nH]2)cc1`, 69.3%; under `Cc1cc(F)cc(NS(=O)(=O)c2ccc(-c3cnc(C4CC4)o3)cc2)c1`, 23.7%.
`CCOC(=O)c1c(NCC(=O)Nc2cccc(Cl)c2)sc2c1CCCC2`: the growth is 93.8%.
As for `O=S(=O)(Nc1cc(Cl)cc(Cl)c1)c1ccc(-c2cnc(C3CC3)o2)cc1`, the figure is 22.3%; as for `COc1cc2c3c(n(CCCNC4CCC4)c(=O)c2cc1OC)-c1cc2c(cc1C3=O)OCO2`, -73.5% (active).
Under `CCOC(=O)Nc1cccc(-n2cnc3cc(-c4ccc(O)cc4)ccc32)c1` stands 19.7%; under `CC(=O)NC(C)(C)C(=O)N[C@@H](C)C(=O)NC(C)(C)C(=O)N[C@@H](C)C(=O)NC(C)(C)C(=O)N[C@@H](C)C(=O)N[C@@H](CCC(N)=O)C(=O)NC(C)(C)C(=O)N[C@H](C(=O)NC(C)(C)C(=O)NCC(=O)N[C@@H](CC(C)C)C(=O)NC(C)(C)C(=O)N1CCC[C@H]1C(=O)N[C@H](C(=O)NC(C)(C)C(=O)NC(C)(C)C(=O)N[C@@H](CCC(N)=O)C(=O)N[C@@H](CCC(N)=O)C(=O)N[C@H](CO)CC1CCCCC1)C(C)C)C(C)C`, 55.5% [5 µM]; under `Cc1nn(-c2ccc(Cl)cc2)c(C)c1N=Nc1ccc2oc(=O)ccc2c1`, 74.5%.
Under `O=C(NCCNc1cc(-c2cn(-c3ccccc3)nc2-c2cccc(O)c2)ccn1)Nc1ccc(Cl)c(C(F)(F)F)c1` stands 94.6%; under `CN(c1ccc(Br)cc1)S(=O)(=O)c1ccc(-c2cnc(C3CC3)o2)cc1`, 26.2%; under `CC(C)C[C@H]1C(=O)O[C@H](C(C)C)C(=O)N(C)[C@@H](C(C)C)C(=O)O[C@H](C(C)C)C(=O)N(C)[C@@H](C(C)C)C(=O)O[C@H](C(C)C)C(=O)N1C`, 24.4%.
In the case of `CCCC(=O)NC(c1cccnc1)c1cc(Cl)c2cccnc2c1O` (centres undefined), the growth is 62.9%.
As for `Nc1nc(-c2cccc([N+](=O)[O-])c2)c(N=Nc2ccccc2[N+](=O)[O-])s1`, the figure is 37.4%; as for `C/C(=N\NC(=O)CSc1nc2sc3c(c2c(=O)n1-c1ccccc1)CCC(C)C3)c1ccc(Cl)cc1` (centres undefined), 22.8%; as for `C#C[C@]1(O)CC[C@H]2[C@@H]3CC=C4c5sc(Nc6nc(C)cc(OC)n6)nc5CC[C@]4(C)[C@H]3CC[C@@]21C`, 61.4%.
With `CN1CCN(c2ccc(NC(=O)Nc3ccc4c(ccn4-c4cccc(C(N)=O)n4)c3)cc2C(F)(F)F)CC1`, the growth is 77.2%.
Under `COc1ccc(NS(=O)(=O)c2ccc(-c3cnc(C4CC4)o3)cc2)cc1Cl` stands 24.1%.
With `CC1OC(O[C@@H]2C(O)C(CO)OC(O[C@H]3COC(O[C@H]4CC[C@]5(C)[C@H]6CC[C@]78OC[C@@]9(CC[C@](C)(C=O)C[C@H]97)[C@H](O)C[C@@]8(C)[C@]6(C)CC[C@H]5C4(C)C)[C@@H](OC4OC(CO)[C@@H](O)[C@@H](O)[C@@H]4O)[C@@H]3O)[C@H]2OC2OC[C@@H](O)[C@@H](O)[C@@H]2O)[C@@H](O)[C@@H](O)[C@H]1O` (some centres undefined), the growth was 41.8%.
`COc1ccc(-c2ccc3c4c(cccc24)C(=O)N(N2C(=O)c4cccc5cccc(c45)C2=O)C3=O)cc1`: the growth was 112%.
As for `N#Cc1c(NC(=O)c2ccc(F)c(Cl)c2)sc2c1CCC(=O)C2`, the figure is 25.8%; as for `Nc1ccc(-c2nnc(SCc3ccc(O)c4ncccc34)o2)cc1`, 9.69% (active).
As for `IP(CCCCCCCCCCSc1n(Cc2ccc3ccccc3c2)c(-c2ccccc2)c(-c2ccccc2)[n+]1Cc1ccc2ccccc2c1)(c1ccccc1)(c1ccccc1)c1ccccc1`, the figure is -69.6% (active); as for `Cc1cc(Cl)cc(NS(=O)(=O)c2ccc(-c3cnc(C4CC4)o3)cc2)c1`, 24.7%.
As for `COc1cc(/C=N/n2cnc3oc(-c4ccccc4)cc3c2=N)cc(CN2CCCCC2)c1O`, the figure is -82.8% (active).
For `CCOC(=O)c1c(NC(=O)c2ccc(C(C)(C)C)cc2)sc2cc(OCCN3CCCCC3)ccc12`, the growth is 71.5%.
As to `NS(=O)(=O)Oc1ccc2nc(Nc3ccc(F)c(F)c3)ccc2c1`, the growth is 92.9%.
Under `CC(=O)c1sc(Nc2cccc(Nc3nc(C)c(C)s3)c2)nc1C` stands 45.4%.
Under `CCCCCCNC(=O)Oc1ccc(/C(=C(\C)c2ccc(OC)cc2)c2ccc(OCCN(C)C)cc2)cc1` stands 96.8%; under `Cc1cccc(NC(c2cc3cccc4ccc5cccc2c5c43)c2nnnn2C(C)(C)C)c1C` (centres undefined), 104%.
As for `CCOC(=O)c1c(NCC(=O)Nc2cccc([N+](=O)[O-])c2)sc2c1CCCC2`, the figure is -15.2% (active).
Turning to `O=c1oc2ccc(-c3ccc(F)cc3F)cc2c(=O)n1-c1ccc(F)c(F)c1`, the growth is 17.5%.
As for `Brc1cccc(/C=N/Nc2nc(N/N=C/c3cccc(Br)c3)nc(N3CCOCC3)n2)c1`, the figure is 27.3%.
As for `N#C/C(=C\c1ccc2ccccc2c1)C(=O)Nc1sc2c(c1C#N)CCC2`, the figure is 103%.

These data come from PubChem BioAssay (NCI).
